Sampled rows, rich in hits. Any-hit rate of the full collection: about 4.1%.
697 NFkB inh – lowers PMA/ionomycin-induced NF-kB signal in 697 B cells. actives 0.33% (n = 330,000). 697 B-cell NF-kB luciferase reporter, 16 h. inhibition, % at 4 µM; in the data active = inhibition above about 35%
Mdm2 MdmX PPI – human Mdm2/MdmX binding inhibition | inhibition, % at 8 µM | SaOS-2 split-luciferase Mdm2/MdmX complementation, luminescence | O15151+Q00987 | actives 3% (n = 330,000);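 active = inhibition of at least 50% at 8 µM in the primary screen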
Target sequence (O15151 whole entry, looked up): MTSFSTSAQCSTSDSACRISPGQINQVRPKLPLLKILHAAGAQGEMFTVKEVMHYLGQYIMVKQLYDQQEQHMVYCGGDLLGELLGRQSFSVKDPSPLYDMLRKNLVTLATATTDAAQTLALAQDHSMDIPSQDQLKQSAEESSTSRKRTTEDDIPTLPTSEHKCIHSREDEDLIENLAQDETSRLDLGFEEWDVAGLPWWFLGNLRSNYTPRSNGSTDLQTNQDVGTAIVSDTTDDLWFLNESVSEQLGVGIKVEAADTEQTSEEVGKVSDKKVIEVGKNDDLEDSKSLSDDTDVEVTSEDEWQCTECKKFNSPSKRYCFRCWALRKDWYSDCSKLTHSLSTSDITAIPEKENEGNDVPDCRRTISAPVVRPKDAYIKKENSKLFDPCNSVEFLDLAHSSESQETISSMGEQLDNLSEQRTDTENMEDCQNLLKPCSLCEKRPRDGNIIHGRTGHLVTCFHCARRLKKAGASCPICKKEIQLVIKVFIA
Target sequence (Q00987 whole entry, looked up): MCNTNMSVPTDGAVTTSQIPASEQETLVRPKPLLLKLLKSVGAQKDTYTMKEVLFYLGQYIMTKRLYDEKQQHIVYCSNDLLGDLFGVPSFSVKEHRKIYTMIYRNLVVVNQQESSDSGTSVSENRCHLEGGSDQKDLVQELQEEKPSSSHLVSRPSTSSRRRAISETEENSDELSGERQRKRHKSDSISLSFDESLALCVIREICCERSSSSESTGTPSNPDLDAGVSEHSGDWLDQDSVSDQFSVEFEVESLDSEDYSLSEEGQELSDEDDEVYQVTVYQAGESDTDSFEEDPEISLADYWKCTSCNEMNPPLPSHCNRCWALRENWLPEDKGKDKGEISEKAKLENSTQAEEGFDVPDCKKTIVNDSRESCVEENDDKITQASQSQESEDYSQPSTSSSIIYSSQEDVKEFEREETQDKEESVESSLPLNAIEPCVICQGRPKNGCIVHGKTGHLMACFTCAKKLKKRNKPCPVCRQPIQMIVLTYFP
Gli-Sufu antag – blocks Gli-Sufu signaling in a luciferase reporter; Sufu-KO-LIGHT fibroblasts, Gli luciferase reporter luminescence; inhibition, % at 5 µM; actives 0.74% (n = 340,000);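 active = inhibition above about 55%, limit read from the data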
Jurkat NFkB inh – lowers PMA/ionomycin-induced NF-kB signal in Jurkat cells | inhibition, % at 4 µM | PMA/ionomycin-induced NF-kB luciferase reporter, luminescence | actives 0.53% (n = 330,000); in the data active = inhibition above about 50%
aSyn 5UTR inh – MLPCN primary screen, SNCA 5' untranslated region; alpha-synuclein 5'UTR reporter, inhibitor activity; inhibition, % (tested at 7.5 µM); actives 0.82% (n = 300,000); AID 1813; in the data active = inhibition above about 60%;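 also: H4 neuroglioblastoma cells stably carrying SNCA 5'UTR luciferase fusion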
KLF5 inh – suppresses KLF5 promoter-driven expression | DLD-1 KLF5 promoter-luciferase reporter, luminescence | inhibition, % at 5 µM | actives 0.23% (n = 290,000) | AID 1700;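 active = inhibition above a per-plate limit of that plate's mean compound inhibition plus 3 SD, cut at about 60% in these data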;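 also: higher means less KLF5 promoter-driven luciferase light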
Jurkat NFkB conf – inhibitors of the PMA/ionomycin-induced NF-kB reporter in Jurkat cells, retest | inhibition, % at 4 µM | actives 27% (n = 2,700) | Jurkat NF-kB luciferase, 16 h | shares compounds with Jurkat NFkB inh;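 active = inhibition reaching about 45% at 4 µM in either replicate, limit read from the data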
Of the large screens only hits and unclear results are named; the others gave an inactive call (follow-up assays come after a bar, where shown).

Cc1noc(C)c1COc1cccc(C(=O)OC(C)C(=O)Nc2ccc3c(c2)OCO3)c1 (stereo not given)	Jurkat NFkB inh 58.0 | Jurkat NFkB conf inactive
O=C(Nc1nncs1)C1COc2ccccc2O1 (stereo not given)	none
COc1ccccc1CNC(=O)CNC(=O)c1sc2ccccc2c1Cl	none
O=C(COC(=O)c1cccc(OC(F)F)c1)Nc1cccc(S(=O)(=O)N2CCCC2)c1	Jurkat NFkB inh 63 (no result: aSyn 5UTR inh, KLF5 inh) | Jurkat NFkB conf inactive
COc1ccc(S(=O)(=O)N2CCN(C(=O)C3COc4ccccc4O3)CC2)cc1 (stereo not given)	none (no result: aSyn 5UTR inh, KLF5 inh)
CSc1ccc(/C=C/C(=O)Nc2ccccc2)cc1	none (no result: aSyn 5UTR inh) | Jurkat NFkB conf inactive
COc1cc(/C=N\NC(=O)c2ccc(-c3ccccc3)cc2)cc(OC)c1O	none
CCOC(=O)C(=CNc1ccc(Oc2cncc(Cl)c2)nc1)C(=O)OCC	none
COc1ccc(CCN2C(=O)CC(N3CCN(S(=O)(=O)c4ccccc4)CC3)C2=O)cc1OC (stereo not given)	none
CCCCN(C(=O)c1cc2ccccc2o1)c1c(N)n(CCC)c(=O)[nH]c1=O	none
COc1ccccc1CNC(=O)CCNS(=O)(=O)/C=C/c1ccc(C)cc1	none (no result: aSyn 5UTR inh, KLF5 inh)
COc1cc(OC)c(OC)cc1/C=N/N(C)c1ccccc1	none
O=C(CC(Nc1ccc(F)cc1)C(=O)O)c1ccccc1 (stereo not given)	none | Jurkat NFkB conf inactive
CCOCCCn1c(=S)[nH]c2cc(C(=O)NC3CCCC(C)C3C)ccc2c1=O (stereo not given)	none
CCC(=O)c1ccc(OCC(=O)Nc2ccccc2N2CCCCC2)cc1	Jurkat NFkB inh 51.4 | Jurkat NFkB conf inactive
Cc1cc(C)c(C(=O)CN2C(=O)NC3(CCCCCC3)C2=O)cc1C	none
CCn1c(/C=C/c2ccccc2)nc2ccccc21	none | Jurkat NFkB conf inactive
O=C(CCCCCNC(=O)c1ccccc1Br)N=Nc1c(O)[nH]c2ccccc12	none
CC(C)c1ccc(NC(=O)c2csnn2)cc1	none | Jurkat NFkB conf inactive
CCCn1nnc(NC(=S)NC(=O)/C=C/c2ccco2)n1	none
CCOC(=O)C(C)Oc1ccc(NC(=O)C(Cl)Cl)cc1 (stereo not given)	none
COc1ccc(-c2nc3c(Br)c(N)c(Br)cc3o2)cc1	none (no result: aSyn 5UTR inh) | Jurkat NFkB conf inactive
CC(C)(C)c1ccc(/C=N/NC(=O)c2ccccn2)cc1	none | Jurkat NFkB conf inactive
Cc1ccc(S(=O)(=O)CCC(=O)OC2CC(C)OC2=O)cc1 (stereo not given)	none (no result: aSyn 5UTR inh, KLF5 inh) | Jurkat NFkB conf inactive
COc1ccc(/C=C2/C(=O)OCc3cc(OC)c(OC)cc32)cc1	Jurkat NFkB inh 55.3 | Jurkat NFkB conf 47.8
O=C(NCCNc1ccc([N+](=O)[O-])cc1)c1cccs1	none
CCCc1ccc(-c2ccc(-c3noc(-c4ccncc4)n3)cc2)nc1	none
C/C(Cc1ccccc1)=N\NC(=O)c1ccccn1	none
O=C(C1CCCN1S(=O)(=O)c1cccc2nsnc12)N1CCN(c2ccccc2)CC1 (stereo not given)	none
Cc1cccc(C(=O)Nc2sc3c(c2C#N)CCCCC3)c1	none | Jurkat NFkB conf inactive
CCOc1cc(/C=N/NC(=O)CCc2n[nH]c(=O)[nH]c2=O)ccc1O	none
CC(C)c1ccc(/C=N/Nc2ccc(C(=O)O)cc2)cc1	Jurkat NFkB inh 55, aSyn 5UTR inh 85 | Jurkat NFkB conf inactive
CC(=O)Nc1ccc(NC(=O)C(C)OC(=O)c2ccccc2NS(=O)(=O)c2cccs2)cc1 (stereo not given)	none
Cc1cc(N(C)C)ccc1N=Nc1ccc2ncccc2c1	none | Jurkat NFkB conf inactive
CCOc1ccc(NC(=O)CCC(=O)NNC(=O)COc2ccccc2C)cc1	none
CCC(C(=O)Nc1cccc(C(=O)O)c1C)c1ccccc1 (stereo not given)	none
COCCCNC(=O)CCc1c(C)nc2c(c(C)nn2-c2ccccc2)c1C	none
O=C(Nc1cc(S(=O)(=O)N2CCOCC2)ccc1N1CCOCC1)c1ccc([N+](=O)[O-])s1	none (no result: aSyn 5UTR inh, KLF5 inh)
Fc1ccccc1OCCSc1nnnn1-c1ccccc1	none | Jurkat NFkB conf inactive
C[C@@]12C(=O)Nc3ccc(F)cc3C(=O)N1[C@H]1c3cc(Br)ccc3OC[C@@H]1[C@@H]2c1ccccc1	none (no result: aSyn 5UTR inh, KLF5 inh)
Cc1cc(C)c(CN2CCN(C(=O)Cn3cnc4c(OCc5ccccc5)ncnc43)CC2)c(C)c1	Jurkat NFkB inh 59.0 (no result: aSyn 5UTR inh, KLF5 inh) | Jurkat NFkB conf 59.4
COC(=O)c1csc2c(C(F)(F)F)cc(N3CCN(C(=O)Nc4ccccc4)CC3)nc12	none
O=C(Nc1cnc2sccn2c1=O)c1ccc(Cl)cc1Cl	none | Jurkat NFkB conf inactive
Cc1ccc(-c2nc3cc(N)ccc3o2)cc1Br	none | Jurkat NFkB conf inactive
O=C(CCc1c[nH]c2ccccc12)OCc1cccc(C(F)(F)F)c1	Jurkat NFkB inh 51.2 | Jurkat NFkB conf inactive
O=C(CN1C(=O)/C(=C\c2cccc(Cl)c2)Sc2ccccc21)NCCCN1CCOCC1	none
COc1cc(C(=O)Nc2ccc(Cl)c(C(F)(F)F)c2)cc(OC)c1OC	none
O=C(/C=C/c1ccco1)NC(=S)Nc1ccccc1	none
CCOC(=O)Cn1cc(/C=C(/C#N)C(=O)NC(C)C)c2ccccc21	none
CCCCc1ccc(NC(=O)c2cnccn2)cc1	none | Jurkat NFkB conf inactive
CC(C)c1ccc(/C=N/NC(=O)c2ccccc2Cl)cc1	Jurkat NFkB inh 52 | Jurkat NFkB conf inactive
O=C(c1ncc[nH]1)c1cccs1	none
O=C(/C=C/c1cnc2ccccc2n1)NC12CC3CC(CC(C3)C1)C2	none (no result: Gli-Sufu antag) | Jurkat NFkB conf inactive
CCOc1ccc(Cc2c(Cl)nc(SC)nc2N(C)C)cc1	Jurkat NFkB inh 60 | Jurkat NFkB conf inactive
CC(=O)c1ccccc1NS(C)(=O)=O	none
O=C(Nc1nc(-c2ccccn2)cs1)C1CCCC1	none
Cc1c(Cl)c(=O)n2c(=O)c(Cl)c(C)n12	none
O=C(c1cn(-c2ccccc2)nc1-c1cccs1)N1CCOCC1	none
COc1ccc(C=O)cc1COc1ccc2c(c1)OCO2	Jurkat NFkB inh 58.9 (no result: aSyn 5UTR inh, KLF5 inh) | Jurkat NFkB conf inactive
COc1cc(/C=N/N(C)c2ccccc2)ccc1O	none | Jurkat NFkB conf inactive
Cc1ccc(CNC(=O)N2CCN(S(=O)(=O)c3ccccc3)CC2)cc1	none
CCOc1ccc(NC(=O)c2cc3c(C)nc4ccccc4c3o2)cc1	Jurkat NFkB inh 60 | Jurkat NFkB conf inactive
COc1cccc(-c2sc3ccc(OC)cc3c2-c2ccc(O)cc2)c1	none (no result: aSyn 5UTR inh, KLF5 inh)
O=C(Nc1ccccc1)N1CCC(c2nc(-c3ccc(S(=O)(=O)N4CCOCC4)cc3)no2)CC1	Jurkat NFkB inh 53 | Jurkat NFkB conf inactive
COc1ccc(S(=O)(=O)NCC(=O)NCCc2ccc(OC)c(OC)c2)cc1	none (no result: KLF5 inh)
Cc1ccc(C)c(CN2CCC(CNC(=O)Nc3ccc(C)c(C)c3)CC2)c1	none
C=CCOc1ccc2nc(NC(=O)OC)[nH]c2c1	Jurkat NFkB inh 71.9, aSyn 5UTR inh 65.9 | Jurkat NFkB conf inactive

From PubChem BioAssay
